# Measurements published in PubChem BioAssay (Tox21).
# Values without a mark were called inactive. Results filed as inconclusive are left out. A call without a number means that no potency is given here. Calls of active or inactive are those of the source. Unless noted, the call rests on the fitted dose curve; in most records, active means well fitted curve in the direction sought with a large enough effect in the repeat runs; inconclusive means weak or mixed curves; inactive means no such curve, though single readings can be large; an effect the other way counts as inactive or inconclusive.
# Assays:
# [1] = target: Estrogen receptor beta (Homo sapiens) (UniProt Q92731); assay: qHTS assay to identify small molecule agonists of the estrogen receptor beta (ER-beta) signaling pathway (AID 1259377; active means well fitted activation curve with a large enough effect in the signal ratio in the repeat runs, not every such curve was filed as active; the % refers to the signal ratio; further: potency means the concentration at half of the fitted maximal effect); settings: ER-beta-UAS-bla HEK293T, beta-lactamase FRET ratio, 16 h; series mostly up to 92.4 µM
# Method in brief: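 Read-out: beta-lactamase FRET fluorescence. Cell line: ER-beta-UAS-bla HEK293T in 2% charcoal-stripped FBS. Exposure: 16 hr at 37C. Substrate step: 2 h at room temperature.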
# [2] = target: Estrogen receptor beta (Homo sapiens) (UniProt Q92731); assay: qHTS assay to identify small molecule antagonists of the estrogen receptor beta (ER-beta) signaling pathway (AID 1259378; active means well fitted inhibition curve with a large enough effect in the signal ratio in the repeat runs, not every such curve was filed as active; the % refers to the signal ratio; further: potency means the concentration at half of the fitted maximal effect); settings: ER-beta-UAS-bla HEK293T, beta-lactamase FRET ratio, 16 h; series mostly up to 92.4 µM
# Method in brief: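 Antagonist mode: compounds added to beta-lactamase reporter HEK293T ER-beta-UAS cells stimulated with E2 (1nM final), 16 hr at 37C. LiveBLAzer B/G FRET substrate, 2 hours room temperature, fluorescence read-out.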
# [3] = qHTS assay to identify small molecule agonists of the androgen receptor (AR) signaling pathway in the presence of an antagonist - cell viability counter screen (AID 1259379); settings: MDA-kb2 viability, CellTiter-Fluor, 16 h; series mostly up to 92.4 µM; further: nearly all actives have a fitted effect of over 25% in size; further: potency means the concentration at half of the fitted maximal effect
# Method in brief: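 MDA-kb2 human breast carcinoma cells (stable MMTV-luciferase, AR/GR responsive) were seeded 3,000 cells/well, pre-incubated 5 hr at 37C without CO2, then given 3.0uM nilutamide and compounds at 15 concentrations for 16 hr. Viability was read by CellTiter-Fluor fluorescence.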
# [4] = qHTS assay to identify small molecule antagonists of the estrogen receptor beta (ER-beta) signaling pathway - cell viability counter screen (AID 1259382); settings: ER-beta-UAS-bla HEK293T viability, CellTiter-Glo luminescence, 16 h; series mostly up to 92.4 µM;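 further: HEK293T cells carrying ER-beta-UAS-bla reporter stimulated with estradiol; nearly all actives have a fitted effect of over 55% in size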
# Method in brief: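 ER-beta-UAS-bla HEK293T cells (2,000/well, 2% charcoal-stripped FBS) were pre-incubated 6 hr at 37C, then given compound plus 1nM final 17-beta-estradiol for 16 hr. Viability was read in the same wells by CellTiter-Glo luminescence after 30 min at room temperature.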
# [5] = target: Estrogen receptor (Homo sapiens) (UniProt P03372); assay: qHTS assay to identify small molecule agonists of the estrogen receptor alpha (ER-alpha) signaling pathway in the presence of an antagonist (AID 1259383; calls by dose curve; further: nearly all actives have a fitted effect of over 15% in size; further: potency means the concentration at half of the fitted maximal effect; on activation: top concentration of the series differs between compounds); settings: VM7Luc4E2 cells, ERE-luciferase, +ICI-182,780, 22 h; series mostly up to 92.4 µM
# Method in brief: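 VM7Luc4E2 cells (endogenous full-length ER-alpha, 4×ERE-luciferase) were precultured 5 days in phenol red-free medium with 10% charcoal-stripped FBS, given 10.0nM ICI-182,780 (final), then treated with compounds at 15 concentrations for 22hr at 37C; luminescence read with ONE-Glo.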
# [6] = qHTS assay to identify small molecule agonists or antagonists of the thyroid stimulating hormone receptor (TSHR) signaling pathway - wild type cell line counter screen (AID 1259384; calls by dose curve); settings: HEK293 wild type, cAMP HTRF counter-screen; series mostly up to 92.4 µM
# Method in brief: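 Counter screen in untransfected Hek293: compounds (15-point titration, triplicate) plus phosphodiesterase inhibitor Ro20-1724 added after 18 h plating; 30 min RT. Intracellular cAMP via competitive d2/cryptate immunoassay, 1 h incubation.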
# [7] = qHTS assay to identify small molecule agonists of the estrogen receptor alpha (ER-alpha) signaling pathway in the presence of an antagonist - cell viability counter screen (AID 1259386); settings: VM7Luc4E2 viability, CellTiter-Fluor fluorescence, 22 h; series mostly up to 92.4 µM;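 further: cells exposed to compounds for 22 h at 37 °C before the viability read; nearly all actives have a fitted effect of over 30% in size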; further: potency means the concentration at half of the fitted maximal effect
# Method in brief: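 VM7Luc4E2 cells (endogenous full-length ER-alpha, 4×ERE-luciferase) were held 5 days in phenol red-free medium with 10% charcoal-stripped FBS, plated, then given 10.0nM ICI-182,780 and compounds at 15 concentrations for 22hr at 37C; viability read by CellTiter-Fluor fluorescence.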
# [8] = target: Progesterone receptor (Homo sapiens) (UniProt P06401); assay: qHTS assay to identify small molecule antagonists of the progesterone receptor (PR) signaling pathway (AID 1346795; active means well fitted inhibition curve with a large enough effect in the signal ratio in the repeat runs, not every such curve was filed as active; the % refers to the signal ratio; further: potency means the concentration at half of the fitted maximal effect); settings: PR-UAS-bla HEK293T, beta-lactamase FRET ratio, 16 h; series mostly up to 92.4 µM
# Method in brief: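 In HEK293T cells bearing the PR-UAS-bla reporter, compound effects on promegestone-driven (1 nM) beta-lactamase expression are assessed after 16 hr using a fluorescent FRET substrate incubated 2 hr at room temperature.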
# [9] = qHTS assay to identify small molecule agonists of the TGF-beta/Smad signaling pathway - cell viability counter screen (AID 1346829); settings: SBE-bla HEK293T viability, CellTiter-Glo luminescence, 5 h; series mostly up to 76.8 µM; further: top concentration of the series differs between compounds; nearly all actives have a fitted effect of over 45% in size
# Method in brief: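 CellTiter-Glo luminescence readout; SBE-bla HEK 293T cells, overnight plating, compound 5 hr at 37 C/5% CO2, then bla substrate 2 hr RT, then CellTiter-Glo 30 min RT.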
# [10] = qHTS assay to identify small molecule agonists of the TGF-beta/Smad signaling pathway (AID 1346859; active means well fitted activation curve with a large enough effect in the signal ratio in the repeat runs, not every such curve was filed as active; the % refers to the signal ratio); settings: SBE-bla HEK293T, TGF-beta/Smad beta-lactamase reporter, 5 h; series mostly up to 76.8 µM
# Method in brief: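 Each well held 4,000 SBE-bla HEK 293T cells incubated overnight before compound addition; 5 hr later the cleavable FRET substrate went on for 2 hr at room temperature, and fluorescence was read at two emissions.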
# [11] = target: Thyrotropin-releasing hormone receptor (Homo sapiens) (UniProt P34981); assay: qHTS assay to identify small molecule antagonists of the thyrotropin-releasing hormone receptor (TRHR) signaling pathway (AID 1346877; active means well fitted inhibition curve with a large enough effect in the repeat runs, not every such curve was filed as active); settings: TRHR-HEK293, TRH-induced calcium fluorescence, antagonist mode; series mostly up to 51.3 µM
# Method in brief: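 TRHR-expressing HEK293 cells were seeded, cultured 18 h at 37 °C, then loaded with calcium dye for 2 h. Compounds were pre-incubated 5 min at room temperature before 1 nM TRH (final) was added, and kinetic fluorescence was recorded for 3 min.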
# [12] = target: Thyrotropin-releasing hormone receptor (Homo sapiens) (UniProt P34981); assay: qHTS assay to identify small molecule agonists of the thyrotropin-releasing hormone receptor (TRHR) signaling pathway (AID 1346891; calls by dose curve); settings: TRHR-HEK293 calcium fluorescence, agonist mode; series mostly up to 57.6 µM
# Method in brief: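 Screening of agonists relied on calcium signalling in HEK293 cells expressing human TRHR: dye loading 2 h at 37 °C preceded compound addition and a 3-min fluorescence time course.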
# [13] = Human pregnane X receptor (PXR) small molecule agonists, qHTS cell viability counter screen (AID 1346977); settings: PXR-Luc HepG2 viability, CellTiter-Fluor, 24 h; series mostly up to 92.4 µM; further: nearly all actives have a fitted effect of over 50% in size; further: potency means the concentration at half of the fitted maximal effect
# Method in brief: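 Tox21 qHTS format; PXR-Luc HepG2, 2,000/well, charcoal-stripped FBS 5%. Cpd exposure 24hr. Read: CellTiter-Fluor fluorescence, multiplexed with luciferase.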
# [14] = qHTS assay to identify small molecule agonists of the estrogen receptor beta (ER-beta) signaling pathway - cell viability counter screen (AID 1259380); settings: ER-beta-bla HEK293T viability, CellTiter-Glo luminescence, 16 h; series mostly up to 92.4 µM; further: nearly all actives have a fitted effect of over 30% in size
# Method in brief: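 ER-beta-UAS-bla HEK293T cells in medium with 2% charcoal-stripped FBS were preincubated 6 hr at 37C, dosed with compound in DMSO for 16 hr, then after the bla read, CellTiter-Glo was added for 30 min at room temperature; luminescence recorded.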
# [15] = target: Androgen receptor (Homo sapiens) (UniProt P10275); assay: qHTS assay to identify small molecule agonists of the androgen receptor (AR) signaling pathway in the presence of an antagonist (AID 1259381; calls by dose curve; further: nearly all actives have a fitted effect of over 15% in size); settings: MDA-kb2 MMTV-luciferase, AR agonist + nilutamide, 16 h; series mostly up to 92.4 µM
# Method in brief: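 MDA-kb2 human breast carcinoma cells carrying an MMTV-luciferase reporter (AR- and GR-responsive) were treated with compounds at 15 concentrations plus 3.0uM final nilutamide for 16hr at 37C without CO2; luminescence was read after ONE-Glo addition.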
# [16] = target: Thyrotropin receptor (Homo sapiens) (UniProt P16473); assay: qHTS assay to identify small molecule antagonists of the thyroid stimulating hormone receptor (TSHR) signaling pathway (AID 1259385; calls by dose curve; further: nearly all actives have a fitted effect of over 20% in size); settings: TSHR-HEK293 cAMP HTRF, TSH-stimulated antagonist mode; series mostly up to 92.4 µM
# Method in brief: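 Antagonist mode: compound-treated TSHR-expressing HEK293 cells were stimulated with 1.5 ng/mL TSH (final) in presence of Ro20-1724 for 30 min at RT. HTRF cAMP detection after 1 h; each compound tested at 15 concentrations, triplicate.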
# [17] = target: Progesterone receptor (Homo sapiens) (UniProt P06401); assay: qHTS assay to identify small molecule agonists of the progesterone receptor (PR) signaling pathway (AID 1346784; calls by dose curve; further: nearly all actives have a fitted effect of over 30% in size); settings: PR-UAS-bla HEK293T, beta-lactamase FRET ratio, 16 h; series mostly up to 92.4 µM
# Method in brief: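 Compounds were tested for PR agonism in HEK 293T cells bearing a beta-lactamase gene under UAS control. Treatment lasted 16 hr at 37C; signal came from fluorescence of a FRET substrate.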
# [18] = qHTS assay to identify small molecule antagonists of the TGF-beta/Smad signaling pathway - cell viability counter screen (AID 1346824); settings: SBE-bla HEK293T viability, CellTiter-Glo luminescence; series mostly up to 76.8 µM; further: nearly all actives have a fitted effect of over 50% in size
# Method in brief: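 Cytotoxicity counter-screen run in the same wells as the beta-lactamase Smad reporter read: CellTiter-Glo luminescence after 30 min at room temperature. HEK 293T SBE-bla cells had 5 hr compound exposure at 37 C with TGF-beta1 (0.25 ng/mL stock).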
# [19] = qHTS assay to identify small molecule antagonists of the progesterone receptor (PR) signaling pathway - cell viability counter screen (AID 1346798); settings: PR-UAS-bla HEK293T viability, CellTiter-Glo luminescence, 16 h; series mostly up to 92.4 µM; further: nearly all actives have a fitted effect of over 50% in size; further: potency means the concentration at half of the fitted maximal effect
# Method in brief: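 Following a 4 hr attachment, PR-UAS-bla HEK293T cells in charcoal-stripped FBS medium were exposed to compounds with R5020 for 16 hr; CellTiter-Glo was added and luminescence read after 30 min at room temperature.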
# [20] = qHTS assay to identify small molecule agonists of the progesterone receptor (PR) signaling pathway - cell viability counter screen (AID 1346799; calls by dose curve; further: nearly all actives have a fitted effect of over 45% in size); settings: PR-UAS-bla HEK293T viability, CellTiter-Glo luminescence, 16 h; series mostly up to 92.4 µM
# Method in brief: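 Here, 3,000 PR-UAS-bla HEK293T cells per well were treated with compounds for 16 hr after a 6 hr preincubation at 37C and 5% CO2; cell viability is the CellTiter-Glo luminescence signal.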
# Chain of Progesterone receptor (Homo sapiens) (P06401 whole entry, looked up): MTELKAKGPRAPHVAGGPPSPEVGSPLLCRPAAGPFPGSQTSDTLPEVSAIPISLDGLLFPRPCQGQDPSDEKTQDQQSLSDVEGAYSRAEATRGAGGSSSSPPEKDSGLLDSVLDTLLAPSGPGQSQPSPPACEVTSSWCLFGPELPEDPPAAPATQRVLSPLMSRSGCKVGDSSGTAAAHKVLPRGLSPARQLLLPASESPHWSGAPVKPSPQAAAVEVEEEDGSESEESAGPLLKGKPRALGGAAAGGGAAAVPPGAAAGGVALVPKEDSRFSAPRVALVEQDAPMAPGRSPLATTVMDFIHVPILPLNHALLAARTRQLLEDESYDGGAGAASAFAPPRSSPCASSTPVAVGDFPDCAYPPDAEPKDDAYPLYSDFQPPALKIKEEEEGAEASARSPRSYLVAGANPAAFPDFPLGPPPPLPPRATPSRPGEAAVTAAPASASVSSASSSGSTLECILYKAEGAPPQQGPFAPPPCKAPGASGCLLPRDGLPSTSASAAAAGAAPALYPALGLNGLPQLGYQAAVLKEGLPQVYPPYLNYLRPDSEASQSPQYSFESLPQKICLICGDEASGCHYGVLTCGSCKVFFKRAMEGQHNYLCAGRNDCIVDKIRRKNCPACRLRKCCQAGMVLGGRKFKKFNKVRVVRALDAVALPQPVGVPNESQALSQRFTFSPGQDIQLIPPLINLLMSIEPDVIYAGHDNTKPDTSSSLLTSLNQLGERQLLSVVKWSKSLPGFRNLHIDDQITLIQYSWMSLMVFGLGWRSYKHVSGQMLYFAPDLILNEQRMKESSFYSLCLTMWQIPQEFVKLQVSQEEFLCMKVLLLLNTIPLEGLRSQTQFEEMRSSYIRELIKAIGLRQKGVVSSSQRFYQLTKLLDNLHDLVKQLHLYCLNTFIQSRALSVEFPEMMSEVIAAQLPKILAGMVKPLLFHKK
# Chain of Estrogen receptor beta (Homo sapiens) (Q92731 whole entry, looked up): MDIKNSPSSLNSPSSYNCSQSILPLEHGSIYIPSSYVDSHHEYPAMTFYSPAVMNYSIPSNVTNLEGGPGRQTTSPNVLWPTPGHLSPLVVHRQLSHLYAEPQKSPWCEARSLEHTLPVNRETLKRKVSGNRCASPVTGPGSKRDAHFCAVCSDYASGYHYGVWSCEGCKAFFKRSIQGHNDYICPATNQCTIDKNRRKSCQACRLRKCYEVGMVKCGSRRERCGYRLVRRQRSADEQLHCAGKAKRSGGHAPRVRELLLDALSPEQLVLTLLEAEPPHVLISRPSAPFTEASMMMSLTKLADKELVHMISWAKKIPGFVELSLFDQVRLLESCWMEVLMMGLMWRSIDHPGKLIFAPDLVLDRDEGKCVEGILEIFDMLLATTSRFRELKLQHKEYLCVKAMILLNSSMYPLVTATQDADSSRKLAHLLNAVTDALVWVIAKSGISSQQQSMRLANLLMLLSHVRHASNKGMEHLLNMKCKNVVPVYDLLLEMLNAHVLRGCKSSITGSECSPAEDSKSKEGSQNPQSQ
# Chain of Thyrotropin receptor (Homo sapiens) (P16473 whole entry, looked up): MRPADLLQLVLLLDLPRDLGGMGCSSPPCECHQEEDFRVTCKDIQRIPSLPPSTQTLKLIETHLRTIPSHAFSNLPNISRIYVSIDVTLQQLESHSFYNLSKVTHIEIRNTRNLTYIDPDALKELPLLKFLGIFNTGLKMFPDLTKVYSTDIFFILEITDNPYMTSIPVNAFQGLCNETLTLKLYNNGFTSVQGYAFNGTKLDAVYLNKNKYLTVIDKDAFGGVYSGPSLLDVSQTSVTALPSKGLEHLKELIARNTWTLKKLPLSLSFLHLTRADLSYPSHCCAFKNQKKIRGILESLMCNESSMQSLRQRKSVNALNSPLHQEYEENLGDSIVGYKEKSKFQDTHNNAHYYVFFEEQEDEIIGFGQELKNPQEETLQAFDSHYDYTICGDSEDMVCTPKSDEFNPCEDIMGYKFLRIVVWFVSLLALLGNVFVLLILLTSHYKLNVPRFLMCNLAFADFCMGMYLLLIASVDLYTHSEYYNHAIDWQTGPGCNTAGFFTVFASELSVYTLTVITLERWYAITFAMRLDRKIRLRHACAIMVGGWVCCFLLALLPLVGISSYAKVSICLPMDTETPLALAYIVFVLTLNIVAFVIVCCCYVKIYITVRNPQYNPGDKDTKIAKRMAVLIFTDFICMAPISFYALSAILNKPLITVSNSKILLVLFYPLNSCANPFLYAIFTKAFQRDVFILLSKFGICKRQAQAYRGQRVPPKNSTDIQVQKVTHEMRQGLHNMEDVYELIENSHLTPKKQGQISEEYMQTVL
# Chain of Thyrotropin-releasing hormone receptor (Homo sapiens) (P34981 whole entry, looked up): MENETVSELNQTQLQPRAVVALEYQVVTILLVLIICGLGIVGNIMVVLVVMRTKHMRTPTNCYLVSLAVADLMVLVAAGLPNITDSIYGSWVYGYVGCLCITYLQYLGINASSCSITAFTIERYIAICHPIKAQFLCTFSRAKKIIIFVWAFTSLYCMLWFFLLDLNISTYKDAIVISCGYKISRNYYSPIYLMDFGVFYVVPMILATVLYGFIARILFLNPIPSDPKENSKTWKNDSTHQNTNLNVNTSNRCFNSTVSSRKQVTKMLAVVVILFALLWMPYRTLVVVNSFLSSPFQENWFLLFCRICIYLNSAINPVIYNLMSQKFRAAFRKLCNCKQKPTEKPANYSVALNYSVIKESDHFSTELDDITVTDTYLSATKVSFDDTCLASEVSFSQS
# Chain of Androgen receptor (Homo sapiens) (P10275 whole entry, looked up): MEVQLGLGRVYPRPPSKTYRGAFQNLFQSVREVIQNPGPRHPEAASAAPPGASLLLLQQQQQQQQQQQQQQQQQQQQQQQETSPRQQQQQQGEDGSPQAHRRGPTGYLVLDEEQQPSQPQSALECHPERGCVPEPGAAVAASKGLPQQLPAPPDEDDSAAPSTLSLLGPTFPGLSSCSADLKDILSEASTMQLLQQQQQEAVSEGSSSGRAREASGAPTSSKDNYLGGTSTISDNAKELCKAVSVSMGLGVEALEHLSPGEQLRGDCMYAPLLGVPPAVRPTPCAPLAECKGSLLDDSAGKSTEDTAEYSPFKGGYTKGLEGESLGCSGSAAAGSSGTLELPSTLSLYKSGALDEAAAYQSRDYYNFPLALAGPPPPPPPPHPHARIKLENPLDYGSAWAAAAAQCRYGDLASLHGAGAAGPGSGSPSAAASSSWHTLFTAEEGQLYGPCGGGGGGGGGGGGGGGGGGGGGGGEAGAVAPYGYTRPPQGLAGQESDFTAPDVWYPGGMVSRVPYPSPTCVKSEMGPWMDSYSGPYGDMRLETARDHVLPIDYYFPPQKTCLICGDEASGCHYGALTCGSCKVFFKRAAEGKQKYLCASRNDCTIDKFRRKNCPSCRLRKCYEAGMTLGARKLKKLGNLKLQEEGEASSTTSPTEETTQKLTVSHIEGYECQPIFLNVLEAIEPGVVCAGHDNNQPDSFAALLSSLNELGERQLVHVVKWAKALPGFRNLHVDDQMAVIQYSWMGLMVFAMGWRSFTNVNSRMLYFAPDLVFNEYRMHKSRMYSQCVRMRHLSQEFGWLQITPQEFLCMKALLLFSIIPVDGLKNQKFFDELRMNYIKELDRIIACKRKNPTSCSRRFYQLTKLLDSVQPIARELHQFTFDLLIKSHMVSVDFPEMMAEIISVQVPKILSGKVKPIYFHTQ
# Chain of Estrogen receptor (Homo sapiens) (P03372 whole entry, looked up): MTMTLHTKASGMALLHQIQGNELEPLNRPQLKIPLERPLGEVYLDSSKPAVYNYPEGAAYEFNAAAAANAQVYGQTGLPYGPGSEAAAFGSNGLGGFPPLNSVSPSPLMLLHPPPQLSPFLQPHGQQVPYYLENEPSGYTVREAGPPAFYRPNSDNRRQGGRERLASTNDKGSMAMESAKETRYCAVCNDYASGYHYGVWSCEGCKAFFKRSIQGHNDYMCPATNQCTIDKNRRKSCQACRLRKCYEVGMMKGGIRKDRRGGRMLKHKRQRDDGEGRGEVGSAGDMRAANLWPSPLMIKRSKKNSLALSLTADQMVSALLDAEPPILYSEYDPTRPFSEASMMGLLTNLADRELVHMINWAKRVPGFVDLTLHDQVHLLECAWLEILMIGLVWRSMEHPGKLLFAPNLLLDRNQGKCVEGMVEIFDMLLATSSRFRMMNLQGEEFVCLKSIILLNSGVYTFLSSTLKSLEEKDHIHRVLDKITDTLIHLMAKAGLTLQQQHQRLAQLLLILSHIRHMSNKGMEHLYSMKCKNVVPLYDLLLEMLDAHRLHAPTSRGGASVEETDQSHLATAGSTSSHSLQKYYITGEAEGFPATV
Compound,Potency [1],Potency [2],Potency [3],Potency [4],Potency [5],Potency [6],Potency [7],Potency [8],Potency [9],Potency [10],outcome [11],outcome [12],Potency [13],Potency [14],Potency [15],Potency [16],Potency [17],outcome [18],Potency [19],Potency [20]
COc1cc(S(=O)(=O)Nc2ccccc2)c(OC)cc1N,inactive,inactive,inactive,inactive,inactive,inactive,inactive,inactive,inactive,inactive,inactive,inactive,inactive,,,,,,,
O=C(c1ccccc1)c1ccc(O)cc1,12.3 µM (active),,inactive,inactive,49.1 µM (active),inactive,,43.8 µM (active),,,inactive,inactive,inactive,inactive,inactive,inactive,inactive,inactive,,
[Cl][Nd]([Cl])[Cl],inactive,,inactive,inactive,inactive,inactive,inactive,,inactive,inactive,inactive,inactive,inactive,inactive,,inactive,inactive,,inactive,inactive
Nc1ccc(S(=O)(=O)NCc2ccccc2)cc1,inactive,inactive,inactive,inactive,,inactive,inactive,inactive,inactive,inactive,inactive,,inactive,,,inactive,inactive,inactive,inactive,inactive
CCSC(=O)N(CC)CC,inactive,,inactive,inactive,inactive,inactive,inactive,inactive,inactive,inactive,inactive,,inactive,inactive,,inactive,inactive,inactive,inactive,inactive
CCCCCCCCCCCCCC(=O)OCC(O)CO (stereo not given),inactive,,inactive,,,inactive,inactive,inactive,,inactive,,,inactive,inactive,inactive,inactive,inactive,inactive,inactive,inactive
CCN(Cc1cccc(S(=O)(=O)O)c1)c1ccc(C(=C2C=CC(=[N+](CC)Cc3cccc(S(=O)(=O)O)c3)C=C2)c2ccc(O)cc2S(=O)(=O)[O-])cc1,inactive,inactive,16.6 µM (active),,inactive,,16.6 µM (active),,,,,,18.6 µM (active),,,,,,,inactive
CNC1CCCN(c2c(F)cc3c(=O)c(C(=O)O)cn(C4CC4)c3c2OC)C1 (stereo not given),inactive,,inactive,inactive,inactive,inactive,inactive,inactive,inactive,inactive,,,inactive,inactive,,inactive,inactive,inactive,inactive,inactive
COc1ccc(-c2cc(=S)ss2)cc1,inactive,13.3 µM (active),,inactive,,inactive,,,inactive,inactive,inactive,inactive,inactive,inactive,,,,inactive,15 µM (active),
O=C1OC(=O)c2c(Br)c(Br)c(Br)c(Br)c21,inactive,inactive,inactive,inactive,,inactive,inactive,,inactive,inactive,inactive,inactive,inactive,,,inactive,inactive,,,inactive
Cc1ccc(S(=O)(=O)NC(=O)NC2CCCCC2)cc1,inactive,,inactive,inactive,inactive,inactive,inactive,inactive,inactive,,inactive,inactive,inactive,inactive,,inactive,inactive,inactive,,inactive
O=S(=O)(Cl)c1c(Cl)cccc1Cl,inactive,,inactive,inactive,inactive,inactive,inactive,inactive,inactive,,inactive,inactive,inactive,inactive,inactive,inactive,inactive,,,inactive
Cc1cc([N+](=O)[O-])ccc1N,inactive,,53.8 µM (active),inactive,inactive,inactive,47.9 µM (active),,inactive,inactive,,,,inactive,,inactive,inactive,,,inactive
O=[N+]([O-])c1ccc2ncccc2c1,inactive,,inactive,inactive,inactive,inactive,inactive,inactive,inactive,,inactive,inactive,inactive,inactive,,inactive,inactive,inactive,inactive,inactive
